Test results: PubChem BioAssay (NCI)
The panel holds about 83,000 compounds, 20% with a hit somewhere; the sample as a whole holds those more often.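 How to read the values: 0–100, growth inhibition (40 = 60% inhibited); 0, no net growth; -100 to 0, cell death (-40 = 40% of starting cells died; -100 = all dead).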 A number with no mark means an inactive call. Activity calls are given as the source filed them. Rule for the calls: active = growth percent below 10; inactive = the rest.

Assays:
Assay in all cases: NCI-60 one-dose screen, 48 h (100 = growth as untreated, 0 = no growth, -100 = all killed)
Settings in all cases: 10 µM
NCI-H23 lung = test system: NCI-H23 lung
NCI-H226 lung = test system: NCI-H226 lung
NCI-H322M lung = test system: NCI-H322M lung
HOP-62 NSCLC = test system: HOP-62 NSCLC
NCI-H460 lung = test system: NCI-H460 lung
NCI-H522 lung = test system: NCI-H522 lung
A549/ATCC NSCLC = test system: A549/ATCC NSCLC
786-0 renal = test system: 786-0 renal
COLO 205 colon = test system: COLO 205 colon
DU-145 prostate = test system: DU-145 prostate
K-562 leukemia = test system: K-562 leukemia
MALME-3M melanoma = test system: MALME-3M melanoma
MDA-MB-231 breast = test system: MDA-MB-231 breast
RXF 393 renal = test system: RXF 393 renal
SF-268 CNS = test system: SF-268 CNS
SF-295 CNS = test system: SF-295 CNS
SF-539 CNS = test system: SF-539 CNS
UACC-257 melanoma = test system: UACC-257 melanoma
M14 melanoma = test system: M14 melanoma
HCT-15 colon = test system: HCT-15 colon

Compound	growth (NCI-H23 lung) [%]	growth (NCI-H226 lung)	growth (NCI-H322M lung)	growth (HOP-62 NSCLC)	growth (NCI-H460 lung)	growth (NCI-H522 lung)	growth (A549/ATCC NSCLC)	growth (786-0 renal)	growth (COLO 205 colon)	growth (DU-145 prostate)	growth (K-562 leukemia)	growth (MALME-3M melanoma)	growth (MDA-MB-231 breast)	growth (RXF 393 renal)	growth (SF-268 CNS)	growth (SF-295 CNS)	growth (SF-539 CNS)	growth (UACC-257 melanoma)	growth (M14 melanoma)	growth (HCT-15 colon)
CCOC(=O)N1C=CC2C=CC1C1C=CC=CC2N1C(=O)OCC (stereo not given)	108	91%	106%	106%	103%	89.3%	94.8%	105%	117%	112%	47.8%	94.8%	87%	86.8%	101%	116%	81.2%	87.7%	89.5%	86.2%
COc1ccc(/C=C2/CN(CCC#N)C/C(=C\c3ccc(OC)cc3)C2=O)cc1	31.1	-6.76% (active)	76%	-38% (active)	2.6% (active)	-28% (active)	-4.55% (active)	-14.3% (active)	-52.3% (active)	5.29% (active)	1.95% (active)	-44.7% (active)	-25.4% (active)	-63% (active)	0.448% (active)	-32.7% (active)	9.73% (active)	17.4%	0.654% (active)	0.438% (active)
C=C(Cl)[C@@](Cl)(CBr)CC[C@@H](Br)C(C)(C)Cl	83.2	105%	-98.1% (active)	-93.2% (active)	-47.7% (active)	85.1%	-6.36% (active)	-65.5% (active)	-70.3% (active)	-94.3% (active)	8.41% (active)	102%	-78.2% (active)	-5.37% (active)	1.89% (active)	-48.4% (active)	-81.9% (active)	-66.7% (active)	89.1%	-63.8% (active)
COc1cc(Cl)cc(-c2nn(-c3cccc(NC(=O)c4ccc(Cl)c(Cl)c4)c3)cc2-c2ccncc2)c1	75.3	66.3%	84.5%	105%	65.2%	53.7%	59.7%	74.1%	81.5%	88.5%	46.3%	96.4%	33.9%	59.2%	82.4%	36.1%	74.5%	84.2%	68.9%	57.9%
CC1(C)CCC(=NNC(N)=S)CC1	99.1	110%	115%	111%	104%	97.1%	106%	113%	125%	111%	94.6%	107%	116%	115%	103%	88.2%	98.1%	102%	113%	98.8%
COc1cc(-c2cc(/C=C/C(=O)c3ccc(N)cc3)[nH]n2)cc(OC)c1OC	24.6	51.8%	11.4%	23.9%	-28.9% (active)	10.8%	1.29% (active)	-28.9% (active)	-45% (active)	7.2% (active)	10.9%	58.3%	-2.03% (active)	-23.2% (active)	-9.2% (active)	22.9%	-64.1% (active)	29.2%	34.8%	-22.3% (active)
Cc1ccc(CC#N)cc1C	110	96.1%	101%	101%	99.1%	98%	109%	103%	111%	85.4%	73.8%	121%	97.2%	83.2%	86.2%	93%	87.5%	127%	96.9%	95.4%
CC(C)=NNc1ncnc2c1ncn2C1OC(CO)C(O)C1O (stereo not given)	31.7	32%	-1.85% (active)	7.08% (active)	-2.28% (active)	14.8%	14.3%	35%	3.97% (active)	12.8%	14.8%	-15.8% (active)	19.3%	23.1%	40.9%	8.82% (active)	35.3%	73.9%	35.8%	12.6%
